Bioassay records as filed in PubChem.
TROY NFkB inh: TROY signaling inhibition; inhibition, % at 10 µM; 360,000 tested, 0.98% active; AID 1347056; Q293 LMP1-TROYcd NF-kB luciferase reporter, 4 h;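 active = compounds whose plate-normalised and pattern-corrected inhibition of the luciferase reporter signal at the single screening dose is 50% or more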
EWS-Fli block: blocks EWS/Fli oncoprotein-driven transcription; A673 NR0B1-luciferase reporter, viability-normalised; inhibition, % at 12.6 µM; 350,000 tested, 0.67% active;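 active = mean inhibition of at least 50% after viability correction, with every replicate also passing that limit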;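 note: firefly luciferase signal divided by Alamar Blue viability fluorescence both relative to DMSO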
PAX8 inh HTS: inhibitors of PAX8 transcriptional activity in RMG-I cells | RMG-I TPO-luciferase reporter, SteadyGlo, 24 h | inhibition, % at 12.6 µM | 360,000 tested, 1.2% active;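 active = mean replicate inhibition at least 60% with every replicate also reaching 60%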;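 note: luciferase light reporting Pax8 driven TPO promoter activity; plate controls were median of neutral control wells for no effect and mitoxantrone controls for full effect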
LGR2 antag: blocks bursicon-induced cAMP signaling via Drosophila LGR2 | HEK293 LGR2, CRE-luciferase, bursicon-stimulated, 4 h | inhibition, % at 9.99 µM | 380,000 tested, 0.35% active | AID 720647;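 active = drop in luminescence signal, shown as inhibition above about 50% in the replicate tests, limit read from the data, passing the limit was not always enough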;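 note: agonist challenge used bursicon conditioned medium at about half maximal strength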
TWEAK-Fn14 inh: TWEAK-Fn14 signaling inhibition; 360,000 tested, 2% active; inhibition, % at 10 µM; TWEAK-stimulated Fn14 reporter cells, luciferase luminescence, 8 h; in the data active = inhibition above about 50%
* hit, by the source's call; ? = inconclusive; . = not tested or not shown. A selection: hits, their analogues and other compounds. The true share with any hit is near 2.8%.

SMILES | TROY NFkB inh | EWS-Fli block | PAX8 inh HTS | LGR2 antag | TWEAK-Fn14 inh
C[C@H](CO)N1C[C@H](C)[C@@H](CN(C)C(=O)Nc2cccc3ccccc23)Oc2ccc(NC(=O)Nc3ccc(C(F)(F)F)cc3)cc2CC1=O | . | 16 | 47 | 15 | .
Cc1ccc(S(=O)(=O)Nc2ccc(Cl)cc2)cc1NC(=O)c1cc2c(s1)CCCC2 | 62* | . | 22 | -1 | 72*
O=C(OC1CCOC1=O)c1ccccc1C(=O)c1ccc(Cl)c([N+](=O)[O-])c1 (stereo not given) | 23 | . | . | . | 66*
COCC#Cc1ccc2c(c1)O[C@H](CN(C)C(=O)Nc1ccccc1F)[C@H](C)CN([C@H](C)CO)S2(=O)=O | . | -3 | . | -3 | .
Cc1ccc(-c2csc(NC(=S)NC(=O)/C=C/c3ccco3)n2)cc1 | -30 | . | . | . | 18
COc1cc(OC)cc(C2=Cc3ccccc3C(CC(C)=O)N2c2ccc(C#CC3(O)CCCCC3)cc2)c1 (stereo not given) | 36 | 2 | 42 | -22 | 52*
C/C=C/c1ccc([C@@H]2[C@H]3CN(C(=O)Nc4ccc(F)cc4)CCCCN3[C@H]2CO)cc1 | . | -3 | 4 | -21 | .
O=C(NC1CCC1)[C@@H]1[C@@H](CO)[C@@H]2Cn3c(ccc(-c4ccccc4F)c3=O)[C@H]1N2C(=O)CC1CC1 | . | 7 | . | 4 | .
CC(C)NC(=O)N(C)C[C@H]1Oc2ccc(NC(=O)CCCCCC(=O)Nc3ccccc3N)cc2CC(=O)N([C@H](C)CO)C[C@H]1C | . | -2 | -32 | -6 | .
CN(C(=O)c1cccc(NC(=O)Cc2ccc(NC(=O)C3CCCN(C(=O)CCc4ccccc4)C3)cc2)c1)C1CCCCC1 (stereo not given) | 62* | 23 | 23 | 8 | 89*
COc1ccc(OCCN2CCC(C(=O)NC(c3ccccc3)c3ccc4ccccc4n3)CC2)cc1 (stereo not given) | -1 | . | . | . | -2
C=CCn1c(C)cc(C(=O)Cn2ncc(Cl)c(Cl)c2=O)c1C | -23 | 55* | 30 | . | 48
Cc1c(C(=O)NCc2ccc3c(c2)OCO3)oc2ccc(S(=O)(=O)N3CCC(C)CC3)cc12 | 17 | . | . | . | 59*
CCN(C)C[C@@H]1Oc2cc(C#CCC3CCCC3)ccc2S(=O)(=O)N([C@@H](C)CO)C[C@H]1C | . | 9 | 18 | 3 | .
COc1ccc(C(=O)Nc2nc3ccccc3[nH]2)cc1 | 69* | 76* | ? | 90* | 89*
COc1cc(C(=O)OCC(=O)c2cc(C)n(CC3CCCO3)c2C)cc(OC)c1C (stereo not given) | -5 | -16 | -5 | . | 18
CCCc1c(O)c2ccccc2[nH]c1=O | . | . | . | . | 80*
COc1ccc(CC(=O)O/N=C(\N)c2ccccn2)cc1 | -18 | -53 | -70 | -13 | 9
O=C(CCl)NCCNC(=O)c1cc(OCC(F)(F)F)ccc1OCC(F)(F)F | -11 | -7 | -2 | 39 | 13
C[C@H]1CN([C@@H](C)CO)C(=O)c2cccc(NC(=O)c3ccncc3)c2O[C@H]1CN(C)S(=O)(=O)c1cccs1 | . | -6 | . | 12 | .
Clc1ccc(-c2csc(=Nc3cccnc3)n2CCCn2ccnc2)cc1Cl | 46 | 8 | -1 | . | 66*
S=c1nc(C2COc3ccccc3O2)[nH][nH]1 (stereo not given) | -7 | -25 | -22 | -1 | 5
O=C(NCCn1cc(SCC(=O)N2CCOCC2)c2ccccc21)c1ccccc1 | 16 | -14 | -44 | -37 | 22
COc1ccccc1CNc1nc2cc(-c3ccc(OC)c(OC)c3)sc2c(=O)n1C | 44 | 12 | 2 | -5 | 77*
CC(C)NC(=O)N(C)C[C@H]1Oc2c(NC(=O)Nc3ccc4c(c3)OCO4)cccc2C(=O)N([C@@H](C)CO)C[C@H]1C | . | 0 | -19 | -23 | .
SMILES | TROY NFkB inh | EWS-Fli block | PAX8 inh HTS | LGR2 antag | TWEAK-Fn14 inh
CC(C)NC(=O)N(C)C[C@@H]1Oc2ncc(C#CCc3ccccc3)cc2C(=O)N([C@H](C)CO)C[C@H]1C | . | 15 | . | -4 | .
C[C@H]1CN([C@@H](C)CO)C(=O)c2cccc(NS(=O)(=O)c3cccs3)c2O[C@H]1CN(C)Cc1ccc(C(=O)O)cc1 | . | -4 | . | -8 | .
O=C(C[C@@H]1C[C@@H]2c3cc(NC(=O)Cc4ccncc4)ccc3O[C@@H]2[C@H](CO)O1)NCc1ccc(-c2ccccc2)cc1 | . | 11 | 102* | -7 | .
Cc1ccc(-c2nc3n(n2)Cc2ccccc2-3)cc1 | 58* | . | . | . | 94*
Cc1c(C(=O)Oc2cccc3ccccc23)cnn1-c1ccccc1 | 82* | . | . | -13 | 73*
COc1ccc(-c2ncncc2-c2ccc(Cl)cc2)c(O)c1 | 25 | 8 | 0 | 5 | 19
COC1=C(c2ccccc2)C(=O)c2ccccc2C1=O | 24 | . | 11 | 1 | 11
